Myeloid diff 2 – myeloid differentiation induction | ER-HoxA9 myeloid progenitors, lysozyme-GFP differentiation, flow cytometry | hit rate 1% among 360,000 | calls only at 10 µM | AID 624256;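 active = normalized GFP-positive differentiation at or above the plate's own cutoff, the solvent-only control mean plus 3 SD; inconclusive = no clear call, values can overlap the other calls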;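 also: cells exposed to compound for four days before flow analysis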
Rpn11 block – blocks the human proteasome subunit Rpn11; AID 588493; inhibition, % at 20 µM; hit rate 0.59% among 360,000; human 26S proteasome, Ub4-pepOG fluorescence polarization; 20S core pre-blocked with epoxomicin;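 active = inhibition at 20 µM, scaled to each plate's controls, above about 33%, limit read from the data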
Target sequence (O00487 whole entry, looked up): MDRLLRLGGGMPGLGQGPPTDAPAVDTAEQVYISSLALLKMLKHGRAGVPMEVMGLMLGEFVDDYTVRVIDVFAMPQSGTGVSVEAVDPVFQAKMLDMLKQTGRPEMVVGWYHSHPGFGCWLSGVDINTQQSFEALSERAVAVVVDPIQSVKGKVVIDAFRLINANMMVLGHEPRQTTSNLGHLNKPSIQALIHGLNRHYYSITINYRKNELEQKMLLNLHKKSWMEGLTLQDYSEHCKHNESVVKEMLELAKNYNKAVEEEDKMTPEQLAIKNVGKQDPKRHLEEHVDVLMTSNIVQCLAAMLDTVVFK
TPT1 inh – C. albicans TPT1 enzyme inhibition; recombinant caTPT1, FP RNA substrate dephosphorylation; inhibition, % at 5 µM; AID 1962; hit rate 0.81% among 300,000;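 active = inhibition above the mean of all tested compounds plus 3 SD, set per screening campaign, cut at about 24% in these data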;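 also: plate controls were DMSO alone for no effect and ferristatin control at 100 nM for full effect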
HNF4A DNA FP – change in binding of human HNF4 alpha to DNA | HNF4a-FITC DNA binding, fluorescence polarization, 1 h | activity change, % at 10 µM | P41235 | hit rate 0.3% among 360,000; in the data active = activity change above about 30%, passing the limit was not always enough
The depositor's hits bear a star. An excerpt weighted towards active compounds, which were near 2.1% of everything screened.

How did Cc1cc(Nc2cccc(F)c2)nc(NCc2ccccc2)n1 do in these assays?
Myeloid diff 2: active; Rpn11 block: -8; TPT1 inh: 1; HNF4A DNA FP: 4

What do the screens show for `COc1cccc(CN(C)C(=O)CCNC(=O)c2ccc(Br)cc2)c1`?
Myeloid diff 2: active; Rpn11 block: 0; TPT1 inh: -4; HNF4A DNA FP: 1

Results for CC(C)COC(=O)N(C)C[C@@H]1OCc2cnnn2CCCC(=O)N([C@H](C)CO)C[C@@H]1C ?
Myeloid diff 2: inactive; Rpn11 block: -11; HNF4A DNA FP: -2

Results for COc1ccc(N(CC(=O)Nc2nc3ccc(C)cc3s2)S(=O)(=O)c2c(C)nn(C)c2C)cc1 ?
Myeloid diff 2: active; Rpn11 block: 6; TPT1 inh: 0; HNF4A DNA FP: 0

What do the screens show for `Cc1nn(-c2ccccc2)c(Cl)c1/C=N/Nc1nc2ccccc2[nH]1`?
Myeloid diff 2: inactive; Rpn11 block: -2; TPT1 inh: 1; HNF4A DNA FP: 68*

Results for COc1cc2c(cc1OC)C(c1ccc(-c3cc(Cl)ccc3Cl)o1)=NCC2 ?
Myeloid diff 2: active; Rpn11 block: -42; TPT1 inh: 22; HNF4A DNA FP: 38*

Results for CC[n+]1c(/C=C2/C=C(C)CC(C)(C)C2)sc2ccc(OC)cc21 ?
Myeloid diff 2: active; Rpn11 block: 21; TPT1 inh: 23; HNF4A DNA FP: 10

How did CC(C)=CCC/C(C)=C/CNC(=O)C[C@H]1C[C@H](C(=O)N2CCCCC2)[C@@]2(CCc3ccccc3)c3[nH]c4cc(CCC(=O)N(C)C)ccc4c3CCN2C1=O do in these assays?
Myeloid diff 2: active; Rpn11 block: 7; HNF4A DNA FP: -5

How did Cc1cc(-c2ccc(N3CCOCC3)cc2)nc2ccccc12 do in these assays?
Myeloid diff 2: active; Rpn11 block: -22; TPT1 inh: -8; HNF4A DNA FP: -13

How did O=S(=O)(c1ccc(NC(=S)Nc2ccc(OC(F)F)cc2)cc1)N1CCOCC1 do in these assays?
Myeloid diff 2: active; Rpn11 block: -8; TPT1 inh: -4; HNF4A DNA FP: 2

What do the screens show for `Cc1cc(O)c(-c2cc(C(=O)NCc3ccc4c(c3)OCO4)[nH]n2)cc1C`?
Myeloid diff 2: active; Rpn11 block: 6; TPT1 inh: -4; HNF4A DNA FP: -1

Results for Cc1nc([N+](=O)[O-])cn1CC(=O)c1ccc(F)cc1 ?
Myeloid diff 2: inactive; Rpn11 block: 6; TPT1 inh: -4; HNF4A DNA FP: 77*

How did CCN1C(=O)/C(=C/c2cn(-c3ccccc3)nc2-c2cccnc2)SC1=S do in these assays?
Myeloid diff 2: inactive; HNF4A DNA FP: 40*

How did Clc1ccc(-n2nnc(-c3cccnc3)n2)cc1Cl do in these assays?
Myeloid diff 2: active; Rpn11 block: 2; TPT1 inh: -1; HNF4A DNA FP: 1

How did COc1ccccc1N1CCCSC1=Nc1ccccc1 do in these assays?
Myeloid diff 2: inactive; Rpn11 block: -4; HNF4A DNA FP: 4

How did Cc1cc(C(=O)N/N=C\c2cc(C(C)(C)C)ccc2O)n[nH]1 do in these assays?
Myeloid diff 2: active; Rpn11 block: 0; TPT1 inh: -2; HNF4A DNA FP: 3

What do the screens show for `CCCNC(=O)C1(C)CCCN(C(=O)C2(c3ccc(Cl)cc3)CCCC2)C1` (configuration not stated)?
Myeloid diff 2: inactive; Rpn11 block: -2; HNF4A DNA FP: 2

What do the screens show for `CCC(=O)NC(c1cccs1)c1cc(Cl)c2ccccc2c1O` (configuration not stated)?
Myeloid diff 2: inactive; Rpn11 block: -10; HNF4A DNA FP: 2

How did COCCNC(=O)C1(C)CCCN(Cc2ccc(Cl)c(Cl)c2)C1 (configuration not stated) do in these assays?
Myeloid diff 2: inactive; Rpn11 block: -4; HNF4A DNA FP: -3

Results for Cc1ccc(C(=O)Nc2nnc(CC(=O)N/N=C/c3ccc(O)c(O)c3)s2)cc1 ?
Myeloid diff 2: inactive; TPT1 inh: 2; HNF4A DNA FP: -39

How did CCCOc1ccc(C2=NNC(=O)CC2)cc1 do in these assays?
Myeloid diff 2: inactive; Rpn11 block: 2; TPT1 inh: 1; HNF4A DNA FP: 4

What do the screens show for `O=[N+]([O-])c1ccc(NN=Cc2cccc3ccccc23)nc1`?
Myeloid diff 2: inactive; HNF4A DNA FP: 35*

Results for CCCc1nnc(NC(=O)CCC(=O)NCc2ccccc2OC)s1 ?
Myeloid diff 2: inactive; Rpn11 block: 2; TPT1 inh: 1; HNF4A DNA FP: 5

What do the screens show for `C/C(=N/N=C(\C)c1ccccc1O)c1ccccc1O`?
Myeloid diff 2: inactive; Rpn11 block: 25; TPT1 inh: 4; HNF4A DNA FP: 12

Results for COC(=O)C1=C(C)N(Cc2ccccc2)C(=NCCc2cccnc2)N[C@H]1c1ccccc1 ?
Myeloid diff 2: inactive; Rpn11 block: -1; TPT1 inh: 0; HNF4A DNA FP: 5

What do the screens show for `CC[n+]1c(/C=C/c2ccc(N(C)C)cc2)ccc2ccccc21`?
Rpn11 block: 17; TPT1 inh: 9; HNF4A DNA FP: 10

How did CC1(C)CC(=O)C(C=Nc2ccc(N)cc2)=C(O)C1 do in these assays?
Myeloid diff 2: active; Rpn11 block: 6; TPT1 inh: -4; HNF4A DNA FP: 1

How did O=C(N/N=C/c1cc(Br)cc([N+](=O)[O-])c1O)c1ccc(NC(=O)c2ccc(F)cc2)cc1 do in these assays?
Rpn11 block: 32; TPT1 inh: 4; HNF4A DNA FP: -16

What do the screens show for `Cc1[nH]c2c(C)cccc2c1CCNC(=O)c1ccc2c(c1[N+](=O)[O-])C(=O)c1ccccc1C2=O`?
Myeloid diff 2: inactive; Rpn11 block: 4; TPT1 inh: -1; HNF4A DNA FP: 4

How did CC(C)OC(=O)c1sc2nc(-c3ccccc3)ccc2c1N do in these assays?
Myeloid diff 2: inactive; Rpn11 block: 1; TPT1 inh: -4; HNF4A DNA FP: 5

How did N#C/C(=C/c1ccc(O)c(O)c1)c1nc2ccccc2[nH]1 do in these assays?
Myeloid diff 2: active; TPT1 inh: 21; HNF4A DNA FP: 10

How did O=C(Cc1ccccc1)Nc1ccc(N2CCOCC2)cc1 do in these assays?
Myeloid diff 2: inactive; Rpn11 block: -3; TPT1 inh: 0; HNF4A DNA FP: 2

What do the screens show for `COc1ccc(CC(N)c2csc(Nc3cc(NCCCO)ncn3)n2)cc1` (configuration not stated)?
Myeloid diff 2: active; Rpn11 block: 4; HNF4A DNA FP: 6

What do the screens show for `CCOC(=O)CC(=O)CSc1ccc2nnc(-c3ccc(C)cc3)n2n1`?
Myeloid diff 2: active; Rpn11 block: 11; TPT1 inh: 2; HNF4A DNA FP: -1

How did O=C(N/N=C/c1ccc(Cl)cc1Cl)c1n[nH]c2c1CCCC2 do in these assays?
Myeloid diff 2: inactive; Rpn11 block: -6; TPT1 inh: -5; HNF4A DNA FP: -2

From PubChem BioAssay
